Shown are actives, neighbours in structure and some others; about 2.5% of the full set was active somewhere.
Cruzain Triton: qHTS Assay for Promiscuous and Specific Inhibitors of Cruzain (with detergent). purified cruzain, Z-FR-AMC fluorescence, 0.01% Triton. Potency, µM, for inactives: max response, negative = inhibition, most hits filed as inhibitors. hit rate 0.43% among 200,000;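 also: plate controls were neutral wells for no effect and buffer without enzyme for full effect; nearly all actives have a fitted effect of over 40% in size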
Target sequence (P25779 123-467 limits assumed): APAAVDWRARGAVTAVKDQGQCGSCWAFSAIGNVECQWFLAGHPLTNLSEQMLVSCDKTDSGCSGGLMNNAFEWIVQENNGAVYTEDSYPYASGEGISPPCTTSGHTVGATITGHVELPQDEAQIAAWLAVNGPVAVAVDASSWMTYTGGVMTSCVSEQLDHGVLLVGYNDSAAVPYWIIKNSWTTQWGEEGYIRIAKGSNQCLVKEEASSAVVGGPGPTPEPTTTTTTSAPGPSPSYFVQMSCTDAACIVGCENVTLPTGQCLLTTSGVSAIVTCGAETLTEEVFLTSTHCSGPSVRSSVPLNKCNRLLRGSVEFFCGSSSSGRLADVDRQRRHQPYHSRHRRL
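Detergent-containing run (0.01% Triton X-100) in acetate buffer pH 5.5 with 5 mM DTT: enzyme at 1.5 nM final, 15 min compound preincubation at room temperature, then 2 uM Z-FR-AMC substrate. Activity taken as 60 s fluorescence increase at 360/450 nm.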
Cruzain noTriton: qHTS Assay for Promiscuous and Specific Inhibitors of Cruzain (without detergent); hit rate 2.3% among 200,000; purified cruzain, Z-FR-AMC fluorescence, no detergent; Cruzipain (Trypanosoma cruzi), P25779; Potency, µM, for inactives: max response, negative = inhibition, actives largely listed as inhibitors; AID 1476, 2009;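 also: plate controls were enzyme without inhibitor for no effect and buffer without enzyme for full effect; nearly all actives have a fitted effect of over 40% in size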
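Detergent-free condition (0.00005% Triton X-100) in acetate buffer pH 5.5 with DTT. 1.5 nM enzyme and compound were pre-mixed 15 min, then 2 uM Z-FR-AMC substrate added; reaction progress from fluorescence change between first and third reads (60 s).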
Active calls of the source: *; u = inconclusive. Calls follow the shape of the dose curve; as a rule, active = well fitted curve in the direction sought with a large enough effect; inconclusive = small, poorly fitted or top-dose-only effect, or another doubt; inactive = no such curve, though single readings can be large; an effect the other way counts as inactive or inconclusive. Potency is read from the fitted curve at half-maximal effect.

SMILES | Cruzain Triton | Cruzain noTriton
Cc1cccc(OCC(=O)NC(C)C(=O)N/N=C/c2c(OCc3ccccc3)ccc3ccccc23)c1 (configuration not stated) | 0% | 16µM*
COc1cccc(-c2noc(COc3ccccc3Cl)n2)c1 | -5% | -11%
O=C1OCCN1C(=O)[C@H]1[C@H](c2ccccc2)C(c2ccc(F)cc2)=NN1c1ccc(Br)cc1 | -6% | 20µM*
Cc1ccc(CNc2nc(N)c([N+](=O)[O-])c(Nc3cccc(F)c3)n2)cc1 | -1% | 20µM*
COc1cccc(NC(=O)C(Sc2nnc(Nc3ccccc3C)s2)c2ccccc2)c1 (configuration not stated) | -2% | u
N#C/C(=C\N1CCN(Cc2ccc3c(c2)OCO3)CC1)c1nc2ccccc2s1 | -4% | 32µM*
Cc1ccc(C)c(N2CCN(C(=O)C3CCN(c4nc5ccc(C)cc5[nH]4)CC3)CC2)c1 | -2% | 5%
Cc1cccc(-n2c(/C=C/c3ccccc3O)nc3ccccc3c2=O)c1 | -6% | u
COCCCNC(=O)c1sc2nc(C)c(C(=O)Nc3ccc(C)cc3C)c(-c3ccc(Cl)cc3)c2c1N | -8% | u
Cc1ccc(NC(=O)C2CCCN(S(=O)(=O)c3c(C)n[nH]c3C)C2)c(C)c1 (configuration not stated) | -2% | -3%
Cc1cc(C(=O)NCC(=O)OCC(=O)N2CCCCCC2)ccc1[N+](=O)[O-] | 14µM* | 16µM*
COc1ccc2[nH]cc(CCNc3ncnc4ccc(-c5ccc6c(c5)OCO6)cc34)c2c1 | 0% | 32µM*
CCNc1ncc2nc(-c3cccs3)c(=O)n(C)c2n1 | 4% | 10%
O=C(CSc1nnnn1-c1ccc(Cl)cc1)NC(=O)Nc1ccc2c(c1)OCCO2 | -2% | 25µM*
CN(Cc1ccccc1)C(=O)c1cc(-c2cccc(Cl)c2)on1 | -10% | -3%
Cc1ccc(N=Cc2c(O)n(-c3cc(Cl)ccc3N3CCOCC3)c(=O)c3ccccc23)cc1C | -1% | 6.3µM*
COc1cccc(-c2csc(N3CCN(S(=O)(=O)c4ccc(F)cc4)CC3)n2)c1 | 0% | 25µM*
CCOC(=O)Cc1csc(NC(=O)CSc2ncnc3c2cnn3-c2ccccc2Cl)n1 | -8% | 4%
COc1ccc(N(C)S(=O)(=O)c2cccc(C(=O)OC(C(=O)Nc3cc(C)cc(C)c3)c3ccccc3)c2)cc1 (configuration not stated) | 3% | 10µM*
COc1ccccc1C(=O)Nc1cccc(OCc2cc(=O)n3c(C)csc3n2)c1 | -5% | u
COc1cc(OC)c2c(-c3cccc(-c4ccc(C(C)=O)cc4)c3)cc(=O)oc2c1 | 4% | u
Cc1ccc(-c2nnn(CC(=O)N(c3ccc(F)cc3)C(C(=O)NC(C)(C)C)c3ccco3)n2)o1 (configuration not stated) | 2% | 9%
CN1/C(=C\C(=S)NC(=O)c2ccccc2Cl)C(C)(C)c2ccccc21 | 25µM* | 32µM*
COc1ccccc1C(=O)NCCc1nc2ccccc2[nH]1 | 16µM* | 5µM*
COc1ccc(Nc2nc3c(S(=O)(=O)c4ccc(Br)cc4)nnn3c3ccsc23)c(OC)c1 | 1% | 5%
SMILES | Cruzain Triton | Cruzain noTriton
CC(=O)NCCNc1ccnc(-c2ccccc2C(F)(F)F)n1 | -2% | 16%
O=[N+]([O-])c1cc(S(=O)(=O)N2CCCC2)ccc1N/N=C1/CCCc2ccccc21 | -6% | 16µM*
CC(=O)c1cccc(NC(=O)C(OC(=O)c2cccc(S(=O)(=O)N(C)c3ccccc3)c2)c2ccccc2)c1 (configuration not stated) | -1% | 25µM*
COC(=O)Cc1c(C)c2ccc3c(c2oc1=O)CN(Cc1ccccc1OC)CO3 | -2% | -5%
Cc1cc(-c2csc(N)n2)c(C)n1CCc1ccccc1 | -4% | 4µM*
Nc1c(-c2nc(-c3ccncc3)no2)nnn1CC(=O)Nc1ccccc1 | -3% | 24%
Cc1cccc(N2CCN(C(=O)c3cc4ccc5cccnc5c4[nH]3)CC2C)c1 (configuration not stated) | -7% | 13µM*
CCCCCCCCCCCCC/C=C/[C@@H](O)[C@H](CO)NCCCCCCCC | 4% | -2%
Cc1cccc(NC(=O)CN2C(=O)N/C(=C\c3ccc(N4CCOCC4)cc3)C2=O)c1 | -4% | -21%
O=C(Cc1ccccc1)Nc1ccccc1N1CCN(c2ccccc2)CC1 | -3% | -22%
O=C(/C=C/c1ccco1)NC(=S)Nc1ccc(O)c(-c2nc3ccccc3s2)c1 | 0% | 7.9µM*
COc1ccc(C(=O)NCc2ccc3c(c2)CCN3C(=O)c2cccc(C)c2)cc1OC | 4% | 2%
CCCCc1ccc(NC(=O)COc2ccc(C(=O)Nc3ccccc3OC)cc2)cc1 | -6% | -10%
CCOc1cc(NC(=S)Nc2cccc(OC)c2)c(OCC)cc1NC(=O)c1ccc(C)cc1 | -1% | u
COc1cc2c(=O)c(C(=O)c3ccc(C)c(C)c3)cn(Cc3ccccc3F)c2cc1OC | -3% | u
COc1cc2c(=O)c(C(=O)c3ccc(F)cc3)cn(Cc3cccc(F)c3)c2cc1OC | -3% | u
CCOC(=O)c1sc2ccccc2c1S(=O)(=O)Nc1cccc(C(F)(F)F)c1 | -10% | 6%
c1ccc(-c2ccc(CN3C[C@@H]4C(c5ccccc5)C5(c6cccnc6)CC4(C5)[C@H]3c3ccccc3)cc2)cc1 (some centres not stated) | 0% | -1%
COc1ccc(NC(=O)CCCN2C(=O)C(c3ccccc3)Oc3cccnc32)c(OC)c1 (configuration not stated) | -4% | 18%
Cc1ccc2sc(N3CCN(C(=O)CCS(=O)(=O)c4ccc(Cl)cc4)CC3)nc2c1C | 0% | 4%
CCCNC(=O)c1c(NC(=O)C2COc3ccccc3O2)sc2c1CCCC2 (configuration not stated) | 2% | 20µM*
Cc1ccc2c(c1)-c1c(c(C(=O)N3CCN(c4cc(C)ccc4C)CC3)nn1C)CS2 | 2% | -5%
CC(=O)Nc1ccc(-c2csc(NC(=O)CCCc3cccs3)n2)cc1 | -6% | 10µM*
COc1ccc(C2=C(C)C(N3CCC(C(=O)Nc4cc(C)ccc4C)CC3)=NS2(=O)=O)cc1 | 0% | 21%
O=C(CCn1cnc2onc(-c3ccc(F)cc3)c2c1=O)N1CCN(c2ccccc2)CC1 | -7% | 30%
SMILES | Cruzain Triton | Cruzain noTriton
Cc1ccc(C(=O)CSc2nc3cc(C(=O)NC4CCCC4)ccc3c(=O)n2CC2CCCO2)c(C)c1 (configuration not stated) | 1% | -8%
CN(C)c1ccc(N=Cc2nc(-c3ccccc3)oc2OC(=O)c2cccc(Br)c2)cc1 | -21% | 25µM*
COc1cccc(OCc2cc(/C=N/NC(=O)c3ccn[nH]3)ccc2OC)c1 | 1% | -20%
Cc1cc(NC(=O)c2ccc(F)cc2F)n(-c2nc3ccccc3[nH]2)n1 | 4% | 20µM*
O=C(Cc1ccccc1)Nc1c(C(=O)Nc2ccccc2F)oc2ccccc12 | -1% | 16%
CN(C)Cc1cc(Cl)c(O)c(CN(C)C)c1 | 4% | -1%
Cc1cccc(NC(=O)C2CCCC2)c1 | -1% | 9%

High-throughput results from PubChem.
